Measured values as given in PubChem BioAssay.
Values without a mark were called inactive. The rule behind the calls is not given here.

Biological target: Pantothenate synthetase (Mycobacterium tuberculosis (strain ATCC 25618 / H37Rv)) (UniProt P9WIL5)
Assay: Coupled enzyme confirmation of inhibitors against recombinant Mtb PanC (AID 375);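 note: 0% = full reaction with vehicle and 100% = no enzyme background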
Details: coupled enzyme assay; at 10 µM, hits give high values

Pantothenate synthetase (Mycobacterium tuberculosis (strain ATCC 25618 / H37Rv)), sequence (P9WIL5 whole entry, looked up): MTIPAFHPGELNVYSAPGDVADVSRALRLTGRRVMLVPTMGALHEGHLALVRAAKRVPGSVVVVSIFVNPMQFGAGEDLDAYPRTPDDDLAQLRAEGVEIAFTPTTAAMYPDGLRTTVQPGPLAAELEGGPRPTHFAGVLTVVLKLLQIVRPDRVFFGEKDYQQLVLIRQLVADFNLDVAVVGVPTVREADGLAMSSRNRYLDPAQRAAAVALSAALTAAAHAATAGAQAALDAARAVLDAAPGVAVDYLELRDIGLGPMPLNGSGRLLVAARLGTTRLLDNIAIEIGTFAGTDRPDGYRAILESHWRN

| Compound | inhibition |
| --- | --- |
| O=C(CSc1ccc(-c2ccccc2)nn1)N1CCOCC1 | 0% |
| Cc1noc(C)c1S(=O)(=O)N1CCN(Cc2ccc3c(c2)OCO3)CC1 | 0% |
| COc1ccc(C2CC(c3ccccc3)Nc3nc(NC(=O)c4cccs4)nn32)cc1 (stereo not given) | 0% |
| N#C/C(=C(/O)CN1CCOCC1)c1nc2ccccc2s1 | 0% |
| CCn1c(=O)n(CC(=O)NCc2ccccc2OC)c(=O)c2ccccc21 | 12% |
| COc1cc(OC)c2c(c1)OC(c1ccc(OC)c(OC)c1)C(O)C2=O (stereo not given) | 1% |
| C=CCn1c(SCC(=O)NC23CC4CC(CC(C4)C2)C3)nc(O)cc1=O | 0% |
| O=C1c2ccccc2C(Nc2ccc3c(c2)OCO3)N1Cc1ccc2c(c1)OCO2 (stereo not given) | 0% |
| CCCn1c(SCC(=O)Nc2ccccc2C(=O)OC)nc2c1c(=O)n(C)c(=O)n2C | 3% |
| CCN1C(=O)C2(C(C#N)=C(N)Oc3n[nH]c(C(C)C)c32)c2ccccc21 (stereo not given) | 1% |
| CCOC(=O)C1CCCN(C(=O)c2sc3nc(-c4ccccc4)cn3c2C)C1 (stereo not given) | 0% |
| Cc1ccc(-c2oc3ccccc3c(=O)c2O)cc1 | 0% |
| Cc1cc(NC(=O)CSc2nccn2-c2ccc(F)cc2)no1 | 5% |
| CCOc1ccc(N(CC(=O)NCc2cccc(OC)c2)S(=O)(=O)c2c(C)noc2C)cc1 | 6% |
| O=C(O)c1cc2c(s1)CCCC2 | 0% |
| N#Cc1nc(-c2ccc(Cl)cc2)oc1NCCc1ccccn1 | 0% |
| COc1ccc(NC(=O)C23CCC(C)(C(=O)C2)C3(C)C)cc1 (stereo not given) | 0% |
| O=S(=O)(Nc1ccn(-c2ccccc2)n1)c1ccc(Br)cc1 | 0% |
| N#CCSCC(=O)Nc1ccc(F)cc1 | 0% |
| CCN(CC)c1ccc2c(C)c(-c3ccc(N)cc3)c(=O)oc2c1 | 10% |

| Compound | inhibition |
| --- | --- |
| Cc1cc(=O)oc2cc(OCC(=O)OCC(=O)N3CCc4ccccc43)ccc12 | 3% |
| Cc1nc2scc(-c3cccs3)c2c(=O)n1-n1cccc1 | 4% |
| CCOc1ccc(CSC(CC(=O)O)C(=O)O)cc1 (stereo not given) | 6% |
| COc1nc(N2CCOCC2)nc(-n2cccc2)n1 | 2% |
| CC1CCC(NC(=O)C2CCN(c3cnccn3)CC2)CC1 (stereo not given) | 0% |
| O=C(O)CSC1CC(=O)N(c2ccc(Cl)c(Cl)c2)C1=O (stereo not given) | 0% |
| CCN(CC(=O)Nc1c(C(=O)OC)[nH]c2ccccc12)c1ccc2c(c1)OCO2 | 5% |
| C=CCn1c(=O)c(C(=O)Nc2ccccc2C(=O)OCC)c(O)c2ccccc21 | 0% |
| Cc1c(C)c2cc(Cl)c(O)c(CN3CCCCC3)c2oc1=O | 1% |
| CCCCCOC(=O)CSc1nnc(-c2cc(OC)c(OC)c(OC)c2)o1 | 4% |
| CCOc1ccc(Nc2nc(Cc3nnc(SCC(N)=O)o3)cs2)cc1 | 0% |
| CN=Cc1cc(-c2ccccc2)sc1O | 0% |
| O=C(c1cc(-c2cccs2)on1)N1CCc2ccccc2C1 | 2% |
| COc1ccc(NC(=O)CSc2ccccn2)cc1OC | 0% |
| O=C1C(c2ccncc2)=C(O)c2ccccc21 | 0% |
| Cc1cc(NC(=O)c2cc(-c3ccco3)on2)n(-c2ccccc2)n1 | 0% |
| O=C(O)CCc1cc(I)c(Oc2ccc(O)c(I)c2)c(I)c1 | 8% |
| CC(C)(C)NC(=O)C(Cc1ccccc1)NS(=O)(=O)c1cccc2nsnc12 (stereo not given) | 0% |
| O=C(CN(c1ccccc1)S(=O)(=O)c1ccccc1)N1CCN(Cc2ccc3c(c2)OCO3)CC1 | 0% |
| COc1cccc(OC)c1C(=O)N1CCN(S(=O)(=O)c2ccc(C)cc2)CC1 | 1% |
